In PubChem BioAssay AID1259343 (VanderVen Lab, College of Veterinary Medicine, Cornell …, 2017):
The campaign covered roughly 6,200 compounds. About 2,900 (47%) were called active. Cut-off read from the data, not from the text of the source: active = inhibition above about 50%; inactive = the rest. So high a share suggests a set chosen from earlier hits. Some of the results follow.

Assay: Mycobacterium tuberculosis growth inhibition, primary screen (AID 1259343)
Conditions: inhibition: at 10 µM, stronger effect = higher value; outcome: 10 uM
In the case of `Cc1nnc(N2C(=O)C(=O)C(=C(O)c3ccc(OC(C)C)cc3)C2c2ccc([N+](=O)[O-])cc2)s1` (configuration not stated), the inhibition was 35.4% (inactive). For `O=C(NC(=S)Nc1cccc(C(F)(F)F)c1)c1ccc(Br)o1`, the inhibition was -5.04% (inactive). In the case of `Brc1cc(CNc2cccnc2N2CCCC2)cs1`, the inhibition was 21.1% (inactive). With `CCN(C(=O)c1ccc2c(=O)n(CC)c(=O)[nH]c2c1)c1ccccc1C` the inhibition was -22.1% (inactive). For `CCCCCCC(C)=NNc1ccc([N+](=O)[O-])cc1`, the inhibition was 98.5% (active). For `O=S(=O)(Nc1nc2c(F)cc(F)cc2s1)c1ccc(F)cc1F`, the inhibition was 73.8% (active). For `CCCSc1nnc2c(n1)OC=Nc1ccc(Br)cc1-2`, the inhibition was 87.8% (active). For `COc1ccc(Nc2ccc3c(C4CC4)noc3n2)cc1`, the inhibition was 85.2% (active). In the case of `O=C(CN1CCc2ccccc2C1)Nc1nc(-c2cc3ccccc3o2)cs1`, the inhibition was 5.08% (inactive). With `Cc1ccn2c(=O)nc(SCc3ccc(Cl)c(Cl)c3)nc2c1` the inhibition was 59% (active). For `Cc1nc2cc(OCc3cc(C(=O)NCc4cc(F)ccc4C)no3)ccc2s1`, the inhibition was 22.2% (inactive). In the case of `O=C1/C(=C/c2cc3ccccc3o2)Oc2cc(O)ccc21`, the inhibition was 3.03% (inactive). With `Clc1cccc(C2C=C(c3ccc(-c4ccccc4)cc3)Nc3nnnn32)c1Cl` (configuration not stated) the inhibition was 93.5% (active). For `N#Cc1c(C(F)(F)F)cc(=O)n2c1[nH]c1ccccc12`, the inhibition was 101% (active). In the case of `CCOC(C)c1nc(CN2CCc3cc(Br)ccc32)cs1` (configuration not stated), the inhibition was 28.4% (inactive). In the case of `Cc1nc(SCC(=O)N(C)Cc2ccsc2)c(C(N)=O)c(C)c1C`, the inhibition was -7.74% (inactive). For `O=C(NS(=O)(=O)C1CCCC1)c1ccc(F)c(F)c1`, the inhibition was 25.9% (inactive). In the case of `CCC(=O)C1=C(c2ccc(Br)cc2)N(C(=O)CC)n2cnnc2S1`, the inhibition was 8.79% (inactive). In the case of `CCc1ccc(NC(=O)N2CCN(c3nc(-c4ccc(Cl)cc4)nc(C)c3C)CC2)cc1`, the inhibition was 28.1% (inactive). With `CC(=O)Nc1ccc(-c2csc(NC(=O)C3Cc4ccccc4O3)n2)c(F)c1` (configuration not stated) the inhibition was 16.7% (inactive). For `CN(C)c1ccc(CNC(=O)c2ccc3c(c2)CCCC3)cc1`, the inhibition was -5.89% (inactive). In the case of `CC1N(C)c2ccc(C=C(C#N)C#N)cc2C1(C)C` (configuration not stated), the inhibition was -15.1% (inactive). With `COC(=O)CCc1c(C)nn(-c2nc(C)c(C)c(=O)[nH]2)c1C` the inhibition was 101% (active). In the case of `Cc1cc(=O)[nH]c(-n2nc(C3CC3)cc2NC(=O)c2ccccc2F)n1`, the inhibition was 101% (active). In the case of `Clc1cnc(NN=Cc2cccs2)c(Cl)c1`, the inhibition was -11.6% (inactive). In the case of `Cc1cc(C(=O)N(CCCN(C)C)c2nc3ccc(Cl)cc3s2)nn1C`, the inhibition was 30.6% (inactive). With `O=S(=O)(Nc1ccc(Br)cc1Br)c1ccc(Cl)s1` the inhibition was 86.1% (active). In the case of `O=C(Nc1cccc(Cl)c1)Oc1ccccc1-c1ccccc1`, the inhibition was 17.6% (inactive). For `CCOc1ccc(OCCCCOc2ccccc2C(C)=O)cc1`, the inhibition was 98% (active). In the case of `C=CC[C@@H]1CC=C[C@@H](C)N1C(=O)c1cc(COc2ccc3sc(C)nc3c2)on1`, the inhibition was -45.8% (inactive). For `CN(Cc1cnc2ccccn12)C(=O)c1cc(COc2cncc(Cl)c2)on1`, the inhibition was 62.9% (active). For `O=C(Nc1ccc(-c2cscn2)cc1)C1CCCN(C(=O)Cc2ccccc2F)C1` (configuration not stated), the inhibition was 33.2% (inactive). In the case of `CCOC(=O)c1nn(-c2ccc(C)cc2)c(=O)c2c(N)scc12`, the inhibition was 60.8% (active). In the case of `O=C1O/C(=C/Br)CCC1c1cccc2ccccc12` (configuration not stated), the inhibition was 102% (active). With `CCOC(=O)COc1ccc2c(=O)c(-c3ccc(Cl)cc3)c(C)oc2c1` the inhibition was 84% (active). For `O=C(c1c(F)cccc1Cl)N1CCC(c2nc(-c3ccc(F)c(F)c3)no2)CC1`, the inhibition was 88.5% (active). With `C(=Cc1nc2c(ccc3ccccc32)s1)c1ccc2c(c1)OCCO2` the inhibition was 36.3% (inactive). In the case of `FC(F)(F)c1ccnc(NCC2COc3ccccc3O2)n1` (configuration not stated), the inhibition was 96.6% (active). For `O=C(CSc1ncnc2c1nnn2Cc1ccccc1F)OCc1ccccc1`, the inhibition was -8.15% (inactive). In the case of `O=C(NS(=O)(=O)c1ccccc1)c1cccc(Cl)c1`, the inhibition was 88.3% (active). In the case of `Clc1ccc(OCC2CCCNC2)c2ccccc12` (configuration not stated), the inhibition was 77.8% (active). In the case of `CC(=NNC(N)=S)C(C)=NNC(N)=S`, the inhibition was 54.6% (active). With `CN(Cc1cc(-c2ccccc2)no1)Cc1cccc2nonc12` the inhibition was 27.9% (inactive). For `Cc1noc(CNc2cc(Cl)ccc2Oc2ccccc2)n1`, the inhibition was 33.9% (inactive). With `Nc1ncc(Cc2cc(Cl)ccc2Cl)s1` the inhibition was -17.2% (inactive). With `O=C(NCCc1ccc(C(F)(F)F)cc1)C1=COCCO1` the inhibition was 28.4% (inactive). With `Cc1cnn(CCc2nc(-c3cc(Br)cs3)no2)c1` the inhibition was 36.5% (inactive). In the case of `C=CCN1C(=O)C(=O)N(CC(=O)c2cc(C)n(CCCOC)c2C)C1=O`, the inhibition was -11.2% (inactive). For `C=CCN=c1scc(-c2ccc(OC(F)F)cc2)n1N=Cc1ccc[nH]1`, the inhibition was 46.4% (inactive). For `COc1ccc(Oc2ccc(C(=O)NCCc3cnc[nH]3)cc2)cc1`, the inhibition was 52.5% (active). For `OC(c1cccc(F)c1)c1ncc(-c2ccc(C(F)(F)F)cc2)[nH]1` (configuration not stated), the inhibition was 19% (inactive). With `COc1cc(C(=O)NCC(=O)Nc2nc3c(ccc4ccccc43)s2)cc(OC)c1OC` the inhibition was 88.5% (active). For `CC1CCc2c(sc3nc(-c4ccc(N(C)C)cc4)nc(N4CCNCC4)c23)C1` (configuration not stated), the inhibition was 94.9% (active). For `CCOc1cc(C=NNc2nc(C)cs2)ccc1OC`, the inhibition was 72% (active). In the case of `Cc1ccc(-c2nc(CN3CCN(c4ccc(Cl)cn4)CC3)c(C)o2)o1`, the inhibition was 47.3% (inactive). For `Oc1ccc(N=Nc2ccc3c(c2)OCO3)c2ccccc12`, the inhibition was -28.6% (inactive). In the case of `O=C(O)c1cc2c(ccc3cc(Br)ccc32)oc1=O`, the inhibition was 47.8% (inactive). In the case of `CC(C)c1ccc(-n2[nH]nnc2=S)cc1`, the inhibition was 70.6% (active). For `Cc1cc(C)c(C)c(C(=O)/C=C/C(=O)O)c1C`, the inhibition was 85.5% (active). For `COc1ccc(CC(=O)N(CC(=O)N2CCc3sccc3C2c2ccc(Cl)cc2Cl)Cc2ccc(F)cc2)cc1` (configuration not stated), the inhibition was 3.26% (inactive). For `Cc1csc(C(C#N)C(=O)Nc2ccccc2)n1` (configuration not stated), the inhibition was -32.9% (inactive). For `O=C1c2ccccc2NC2(CCCC2)N1CC(F)(F)F`, the inhibition was 85.2% (active). With `Cc1ccccc1-c1ncc(CN2CCCC2c2nonc2C)s1` (configuration not stated) the inhibition was 27.5% (inactive). For `Cc1ccc(-c2nnc(SCC(=O)NC(C)C(C)C)o2)cc1` (configuration not stated), the inhibition was 87.3% (active). For `CC(C)Oc1ccc(C(=O)Nc2ccc3c(c2)oc(=O)n3C)cn1`, the inhibition was 92.7% (active). For `S=c1sc2c(Cl)ncnc2n1-c1ccccc1`, the inhibition was 60.9% (active). With `O=C(Cc1cc(-c2cc3ccccc3o2)on1)NCCCc1ccccc1` the inhibition was 93.4% (active). In the case of `O=S(=O)(NC(C1CC1)C1CC1)c1cccc(Br)c1`, the inhibition was 14.3% (inactive). With `CNC(=S)Nc1ccc(Oc2ccc(NC(=S)NC)cc2)cc1` the inhibition was 79.6% (active). In the case of `O=C(CSc1nnc(SCC(=O)NC2CCCC2)s1)NC1CCCC1`, the inhibition was -2.28% (inactive). In the case of `O=S(=O)(Nc1ccc(F)c(Cl)c1)c1ccc(Cl)s1`, the inhibition was 52.7% (active). With `CC(C)c1cccc(Nc2nnc(C(O)c3ccccc3)s2)c1` (configuration not stated) the inhibition was 68.4% (active). In the case of `COc1cccc(-c2ccc(NC(=O)C3CCCN(Cc4cnc(N(C)C)s4)C3)cc2)c1` (configuration not stated), the inhibition was 48.7% (inactive). For `O=C(NN=Cc1ccco1)c1cc(Br)ccc1O`, the inhibition was 98.8% (active). In the case of `N#CC1=C2Sc3ccccc3N2C(O)(C(F)(F)F)C(C(=O)C(F)(F)F)=C1` (configuration not stated), the inhibition was 71.5% (active). In the case of `O=C1CCc2c(OCc3ncc(-c4cccc(Cl)c4)o3)cccc21`, the inhibition was 39.9% (inactive). With `CCc1c(C)nc(-n2nc(C)cc2NC(=O)c2cccc([N+](=O)[O-])c2C)[nH]c1=O` the inhibition was 102% (active). With `CC(C)c1cnc(COc2ccc(Br)nc2)o1` the inhibition was 38.6% (inactive). In the case of `Cc1ccc(-c2ccc(SCC(N)=O)nn2)cc1C`, the inhibition was 37.8% (inactive). For `O=C(Nc1ccc(-n2cccn2)nc1)C1CCCC(C(F)(F)F)C1` (configuration not stated), the inhibition was 7.71% (inactive). In the case of `Ic1cccc(-c2nnc(-c3ccccc3)o2)c1`, the inhibition was 103% (active). For `NC(N)=NCc1ccc(Cl)cc1Cl`, the inhibition was 74.4% (active). In the case of `N#CC(C(=O)C1c2ccccc2-c2ccccc21)c1nc2ccccc2s1` (configuration not stated), the inhibition was 33.3% (inactive). With `Cn1cccc1C(=O)OCc1nc2scc(-c3ccccc3)c2c(=O)[nH]1` the inhibition was 37.5% (inactive). In the case of `CCOC(=O)c1sc(N)c(C(=O)OC)c1C`, the inhibition was -1.92% (inactive). For `OCc1cc(-c2cc3ccccc3o2)on1`, the inhibition was 8.03% (inactive). For `COc1cccc(C2Oc3ccccc3C3CC(c4ccc5c(c4)OCCO5)=NN32)c1` (configuration not stated), the inhibition was 103% (active). In the case of `CCCc1nc2oc3ccccc3c(=O)c2c(=O)n1-c1ccc(C)cc1`, the inhibition was -28% (inactive). With `O=C(NCc1ccc2c(c1)OCO2)c1cccs1` the inhibition was 52.8% (active). In the case of `CN(C1CCCCC1)S(=O)(=O)N1CCc2ccccc21`, the inhibition was 98.1% (active). With `Brc1ccc(NCc2cccs2)cc1` the inhibition was 6.27% (inactive). In the case of `CC(C)Cc1cc(C(=O)N2C[C@@H]3[C@H](C2)[C@H]2CC[C@@H]3O2)on1`, the inhibition was 83.1% (active). In the case of `CCCc1c(C(=O)O)c(C2CC2)nn1-c1ccc(OC)cc1`, the inhibition was 17.7% (inactive). In the case of `O=C(CCC(=O)c1ccc(-c2ccccc2)cc1)NC1=NCCS1`, the inhibition was 33.8% (inactive). In the case of `O=C(NC1CCS(=O)(=O)C1)c1ccc(-c2ccc(F)cc2)s1` (configuration not stated), the inhibition was 79% (active). With `N#Cc1ccc(S(=O)(=O)NC(=O)c2sccc2C2CC2)cc1` the inhibition was 67.6% (active). With `O=C(CCn1cncn1)Nc1ccc2c(c1)CCC2` the inhibition was 87.1% (active). With `COc1ccccc1OCCCCOc1ccccc1Cl` the inhibition was 67.2% (active). For `CCN(CC(C)C#N)C(=O)Nc1ccc(-c2csnn2)cc1` (configuration not stated), the inhibition was 80.5% (active). In the case of `Cn1ccc(C(=O)Nc2ccccc2N2CCc3sccc3C2)cc1=O`, the inhibition was 63.6% (active). For `COc1ncc(C(=O)N2CCCC(COc3cccc(F)c3)C2)cn1` (configuration not stated), the inhibition was 36.7% (inactive). With `Cc1c(C(=O)NCc2ccc(Cl)c(Cl)c2)sc(=O)n1Cc1ccccc1F` the inhibition was -10.2% (inactive).
